Compound activity from PubChem BioAssay.
KB-V1 cytotox = qHTS assay for MDR1-selective chemotherapeutics: Primary screen using the drug-selected MDR subline cells KB-V1 | KB-V1 MDR cells viability, CellTiter-Glo, 72 h | Potency, µM (doses to about 46.1 µM), actives largely listed as cytotoxic | actives 3.4% (n = 400,000) | AID 1347076, 2019; note: nearly all actives have a fitted effect of over 60% in size
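Potencies derive from concentration-effect curves fitted to normalized luminescence (CellTiter-Glo) of KB-V1 cells treated for 72 h at 37 degrees C in phenol-red-free DMEM containing 10% FBS.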
HT1080NT lethal = qHTS for induction of synthetic lethality in tumor cells producing 2HG: qHTS for the HT-1080-NT fibrosarcoma cell line; HT-1080-NT fibrosarcoma viability, CellTiter-Glo ATP luminescence, 48 h; Potency, µM (doses to about 46.1 µM), hits mostly cytotoxic; actives 1.6% (n = 360,000);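 note: NT is the 2HG producing partner of a matched IDH1 knockdown line; nearly all actives have a fitted effect of over 55% in size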
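750 cells/well, RPMI + 5% FBS; 2 h settle, compound pin-transfer, 48 h at 37 degrees C. CellTiter-Glo 10 min RT, luminescence. Normalized to DMSO and media-only wells.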
MCF10A rerep = A quantitative high throughput screen for small molecules that induce DNA re-replication in MCF 10a normal breast cells | AID 624296, 2012 | actives 2.9% (n = 350,000) | MCF 10A DNA re-replication, Hoechst nuclear intensity, 48 h | Potency, µM (series often up to 46.1 µM), actives largely listed as activators; note: nearly all actives have a fitted effect of over 50% in size
SW480 rereplic = A quantitative high throughput screen for small molecules that induce DNA re-replication in SW480 colon adenocarcinoma cells; actives 1.8% (n = 340,000); Potency, µM (top dose mostly 46.1 µM), most hits filed as activators; SW480 DNA re-replication, Hoechst DNA content imaging, 48 h; note: nearly all actives have a fitted effect of over 55% in size
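Per well, 250 cells were exposed to pinned compound for 48 hr. Nuclear DNA was visualised with Hoechst (40 min, 37 C) and total object intensity recorded by fluorescence scanning.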
HT1080 IDH1KD tx = qHTS for induction of synthetic lethality in tumor cells producing 2HG: qHTS for the HT-1080-IDH1KD cell line | HT-1080 IDH1 knockdown viability, ATP luminescence, 48 h | Potency, µM (titrated, usually from 46.1 µM), usual class: cytotoxic | actives 2% (n = 360,000) | AID 686971, 2013
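Viability of IDH1-knockdown HT-1080 fibrosarcoma cells was assessed by CellTiter-Glo after 48 h at 37 °C with titrated compound; concentration-effect curves were classified by fit quality and response size.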
KB-3-1 tox = qHTS assay for MDR1-selective chemotherapeutics: Primary screen using the parental adenocarcinoma cell KB-3-1; KB-3-1 viability, CellTiter-Glo ATP luminescence, 72 h; Potency, µM (titrated, usually from 46.1 µM), most hits filed as cytotoxic; actives 1.4% (n = 400,000); note: nearly all actives have a fitted effect of over 60% in size
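Screening of KB-3-1 cells (DMEM, 10% FBS, phenol-red free) ran from lowest to highest compound concentration; after 72 h at 37 °C viability was read luminescently and curves fitted.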
Of the large screens only hits and unclear results are named; the others gave an inactive call. Compounds with a hit are over-represented: about 7.9% of the library has one in this group of screens. Calls come from the whole dose curve; as a rule, active = well fitted curve in the direction sought with a large enough effect; inconclusive = small, poorly fitted or top-dose-only effect, or another doubt; inactive = no such curve, though single readings can be large; an effect the other way counts as inactive or inconclusive.

O=C(O)c1ccc(N/N=C/c2cn(Cc3ccc(F)cc3)c3ccccc23)cc1	MCF10A rerep inconclusive
O=C(NC(c1ccccc1)c1c(O)ccc2ccccc12)c1ccccc1Cl (centres undefined)	KB-V1 cytotox 21µM, HT1080NT lethal 18µM, MCF10A rerep 23µM, SW480 rereplic inconclusive, HT1080 IDH1KD tx 11µM, KB-3-1 tox inconclusive
CCC(=O)N1CCN(c2ccccc2NC(=O)Cc2ccc(Cl)cc2)CC1	none
CCCCn1c(=O)[nH]c(=O)c2c1nc(-c1ccc(-c3ccc(F)cc3)o1)n2C	MCF10A rerep 10µM, SW480 rereplic inconclusive
CCc1ccc(N/C(SCc2cccc(F)c2)=C(/C#N)C(=O)NCc2ccco2)cc1	KB-V1 cytotox inconclusive, SW480 rereplic inconclusive
COc1cc(C(c2c(O)cc(C)[nH]c2=O)c2c(O)cc(C)[nH]c2=O)ccc1O	MCF10A rerep inconclusive
Cc1ccc(C(=O)N2CCC2(C)C(=O)NC(C)C)cc1 (centres undefined)	none (no result: MCF10A rerep, SW480 rereplic)
NS(=O)(=O)c1ccc(CCNC(=O)CSc2nc3ccccc3c(=O)n2CCC(=O)N2CCCCC2)cc1	MCF10A rerep 0.73µM
Nc1c(C(=O)c2ccccc2)oc2ccccc12	MCF10A rerep 13µM, SW480 rereplic inconclusive, HT1080 IDH1KD tx inconclusive
CCOC(=O)C1CCCN(C(=O)c2cc3c(C)nc4ccccc4c3o2)C1 (centres undefined)	KB-V1 cytotox 13µM
CN(C)C(=O)c1cccc(-c2cc(NC=O)c3ncc(-c4ccc(F)cc4)n3c2)c1	KB-V1 cytotox 21µM, HT1080NT lethal inconclusive, HT1080 IDH1KD tx inconclusive, KB-3-1 tox inconclusive (no result: MCF10A rerep, SW480 rereplic)
CCNc1nc(NCC)nc(-n2nc(C)cc2C)n1	KB-V1 cytotox inconclusive, HT1080NT lethal 2µM, HT1080 IDH1KD tx 0.891µM
COc1ccccc1C(=O)NCCC(=O)NCCOc1ccccc1	none
Oc1ccc(N=Nc2c(O)ccc3ccccc23)cc1	KB-V1 cytotox inconclusive, HT1080NT lethal 11.2µM, HT1080 IDH1KD tx inconclusive
O=S(=O)(c1ccc(-c2cnc(C3CC3)o2)cc1)N1CCN(c2cccc(Cl)c2)CC1	KB-V1 cytotox inconclusive (no result: HT1080NT lethal, MCF10A rerep, SW480 rereplic, HT1080 IDH1KD tx)
CCCCCCCCCS(=O)(=O)N/N=C/c1cccc([N+](=O)[O-])c1	MCF10A rerep 14.6µM, HT1080 IDH1KD tx inconclusive
COc1cccc(S(=O)(=O)Nc2ccc3c(c2)[C@@H]2C[C@@H](CC(=O)NCc4ccc(Cl)cc4)O[C@@H](CO)[C@@H]2O3)c1	HT1080NT lethal 8.2µM, HT1080 IDH1KD tx 6.51µM, KB-3-1 tox inconclusive (no result: MCF10A rerep, SW480 rereplic)
Cc1cc(OCc2cc(C(=O)NCCN3CCCCC3CO)no2)cc(C)c1Cl (centres undefined)	HT1080NT lethal inconclusive, MCF10A rerep inconclusive, SW480 rereplic inconclusive, HT1080 IDH1KD tx inconclusive
O=C1OCCN1C(=O)[C@H]1[C@H](c2ccc([N+](=O)[O-])cc2)C(c2cccc(Cl)c2)=NN1c1ccc(Br)cc1	none
COc1cc(OC)cc(C(=O)c2c(C)c(C#N)c3ccccn23)c1	KB-V1 cytotox inconclusive, HT1080NT lethal inconclusive, MCF10A rerep inconclusive, SW480 rereplic 10µM, KB-3-1 tox 5.2µM
CCOc1ccc(NC(=O)c2nnn(-c3ccc(F)c(Cl)c3)c2C)cc1	none (no result: HT1080NT lethal, MCF10A rerep, SW480 rereplic, HT1080 IDH1KD tx)
COCCNC(=O)C1(C)CCCN(Cc2ccc(OC)cc2)C1 (centres undefined)	HT1080NT lethal inconclusive (no result: MCF10A rerep, SW480 rereplic)
Cc1ccc2cc(CN(CC3CCCO3)C(=S)Nc3ccccc3)c(=O)[nH]c2c1C (centres undefined)	KB-V1 cytotox 2.31µM, HT1080NT lethal inconclusive, MCF10A rerep 2.59µM, SW480 rereplic 5.17µM, HT1080 IDH1KD tx inconclusive, KB-3-1 tox 7.31µM
Cc1ccc(C(C[N+](=O)[O-])c2c(-c3ccccc3O)[nH][nH]c2=O)cc1 (centres undefined)	KB-V1 cytotox inconclusive, HT1080NT lethal inconclusive, MCF10A rerep 12µM, SW480 rereplic 15µM, HT1080 IDH1KD tx 9.2µM, KB-3-1 tox inconclusive
COc1cc(C(=O)Nc2ccc3c(c2)ncn3C)cc(OC)c1OC	KB-V1 cytotox inconclusive, HT1080NT lethal inconclusive, MCF10A rerep 3.66µM, SW480 rereplic inconclusive, HT1080 IDH1KD tx inconclusive, KB-3-1 tox inconclusive
CCN(c1ccccc1)C1SC(=O)N(c2ccccc2)C1=O (centres undefined)	none (no result: KB-V1 cytotox, MCF10A rerep, SW480 rereplic, KB-3-1 tox)
O=C(Cc1n[nH]c(=O)c2ccccc12)OCC(=O)c1ccc2c(c1)OCCO2	KB-V1 cytotox inconclusive, HT1080NT lethal inconclusive, MCF10A rerep 2.1µM, SW480 rereplic 4.6µM, HT1080 IDH1KD tx 8.2µM, KB-3-1 tox 1.5µM
O=C1C2CCCCC2C(=O)N1c1ccc(S(=O)(=O)Nc2ncccn2)cc1 (centres undefined)	none
CN(Cc1ccccc1C#N)S(=O)(=O)c1cccs1	none
Cc1ccc(NC(=O)c2ccc(N/N=C/c3cccc(O)c3)c([N+](=O)[O-])c2)cc1	KB-V1 cytotox inconclusive, HT1080NT lethal 7.31µM, MCF10A rerep inconclusive, HT1080 IDH1KD tx 7.31µM, KB-3-1 tox inconclusive
CCOC(=O)c1ccc(NC(=O)COc2ccc(CNCCO)cc2OCC)cc1	HT1080NT lethal inconclusive, HT1080 IDH1KD tx inconclusive
COc1ccc(NC(=O)c2cc(C3CCCCN3C(=O)Cc3ccc(N(C)C)cc3)on2)c(C)c1 (centres undefined)	none (no result: MCF10A rerep, SW480 rereplic)
CCOC(=O)Cc1csc(NC(=O)CN2CCOCC2)n1	none
O=C(C1CC(=O)N(C2CCCC2)C1)N1CCC(Cc2ccccc2)CC1 (centres undefined)	KB-V1 cytotox 13µM
CC(=O)Nc1cc(-c2nc3ccccc3s2)ccc1C	none (no result: HT1080NT lethal, MCF10A rerep, SW480 rereplic, HT1080 IDH1KD tx)
OC(c1ccccc1)(c1nc(-c2csc3ccccc23)cs1)C(F)(F)F (centres undefined)	KB-V1 cytotox inconclusive, HT1080NT lethal inconclusive, HT1080 IDH1KD tx inconclusive (no result: MCF10A rerep, SW480 rereplic)
O=C(Cn1c(COc2ccccc2)nc2ccccc21)Nc1cc(Cl)cc(Cl)c1	HT1080NT lethal inconclusive, MCF10A rerep 11.6µM, HT1080 IDH1KD tx inconclusive
O=C(Nc1cccc(S(=O)(=O)Nc2ccc(Cl)cc2)c1)c1cc2c(s1)CCCC2	HT1080NT lethal 21µM, MCF10A rerep inconclusive, HT1080 IDH1KD tx 21µM
CC(C)N1CC(C(=O)Nc2ccccc2)CC1=O (centres undefined)	KB-V1 cytotox inconclusive
CN(C(=O)CSc1nnc(CN2CCCC2)n1Cc1ccccc1)c1ccccc1	KB-V1 cytotox inconclusive
O=C(CSc1nc2ccccc2c(=O)[nH]1)Nc1ccc(C(=O)O)cc1	none
COc1ccccc1-c1cc(C(F)(F)F)nc(NCc2cccs2)n1	KB-V1 cytotox 21µM, MCF10A rerep inconclusive
O=C(COc1ccc(F)cc1)OCc1cc(=O)n2nc(-c3cccs3)sc2n1	none (no result: HT1080NT lethal, MCF10A rerep, SW480 rereplic, HT1080 IDH1KD tx)
COc1ccc(N2CCN(C3CCCN(C(=O)CSC)C3)CC2)cc1 (centres undefined)	none
Cc1ccc(C(OCC(O)CNC(CO)C(O)c2ccc([N+](=O)[O-])cc2)c2ccccc2)cc1 (centres undefined)	KB-V1 cytotox 16.4µM, HT1080NT lethal 20.6µM, MCF10A rerep inconclusive, SW480 rereplic inconclusive, HT1080 IDH1KD tx inconclusive
COC(=O)C1=CN(c2ccc(F)cc2)C=C(C(=O)OC)C1c1ccc([N+](=O)[O-])cc1	none
